Experimental data as given in PubChem BioAssay AID504329 (Southern Research Specialized Biocontainment Screening …, 2011).
The campaign covered roughly 340,000 compounds. About 1,000 (0.29%) were called active. Not all results are given here. Entries with a potency or affinity are not part of this list. A number with no mark means an inactive call. Rule as the data show it: inconclusive = inhibition above about 27% without an active follow-up result; inactive = below that.

experiment: NS1A inhibition, H1N1 influenza, cell based functional assay (AID 504329); settings: percent inhibition, at 12.5 µM, hits give high values

Compared with `CC1(C)CC(CCN)(Cc2ccccc2Cl)CCO1` (centres undefined), `Nc1ccccc1N1CCOCC1` is higher in inhibition: -1.58% for the first, 0.99% for the second.

Going from `COc1ccccc1N1CCN(C(=O)c2c(-c3c(F)cccc3Cl)noc2C)CC1` to `Cc1onc(-c2c(F)cccc2Cl)c1C(=O)c1ccccc1`, the inhibition rises from -1.81% to 20%.

Going from `O=C1c2ccccc2-c2c1cccc2C(=O)N1CCOCC1` to `CN1CCN(c2cccc3c2C(=O)c2ccccc2C3=O)CC1`, the inhibition rises from -11.9% to 4.2%.

First: N#Cc1c(Cl)cccc1N1CCCC1
Second: O=C1C(Cl)=C(N2CCCCC2)C(=O)N1c1ccccc1Cl
The inhibition of the first is lower: -9.33% for the first, -3.44% for the second.

Compared with `O=C1c2ccccc2-c2onc3ccc(Oc4ccccc4)c1c23`, `CCOc1ccc2noc3c2c1C(=O)c1ccccc1-3` is lower in inhibition: 11.9% for the first, 7.74% for the second.

Going from `O=C1c2ccccc2C(=O)c2cc(N3CCCCC3)ccc21` to `O=C1C=C(N2CCOCC2)c2ccccc2C1=O`, the inhibition rises from -3.43% to -1.26%.

Compared with `O=C(N1CCCC1)C12CC3CC(CC(C3)C1)C2`, `Cc1nc(N2CCCCC2)c2ccsc2n1` is higher in inhibition: -8.92% for the first, -1.56% for the second.

First: CCCOc1ccc(C(=O)OCC(=O)c2c(N)n(C)c(=O)n(C)c2=O)cc1OCC
Second: CC(C)Cn1c(N)c(C(=O)COC(=O)c2c(F)cccc2F)c(=O)n(C)c1=O
The inhibition of the first is higher: -1.83% for the first, -5.45% for the second.

Compared with `CCN(CC(=O)NC(=O)NCc1ccccc1)CC(=O)Nc1cc(Cl)ccc1C`, `CCN(CC(=O)Nc1ccccc1OC)C(=O)CSCc1ccc(C)cc1` is higher in inhibition: -8.38% for the first, 1.31% for the second.

First: Cc1ccc(CCNC(=O)c2ccc(CS(=O)(=O)Cc3ccc(F)cc3)o2)cc1
Second: Cc1ccc(NC(=O)c2cccc(S(=O)(=O)NCc3ccccc3)c2)nc1
The inhibition of the first is higher: 2.69% for the first, -4.84% for the second.

First: O=C(NNc1cccc([N+](=O)[O-])c1)/C(=C\c1cccnc1)NC(=O)c1ccccc1
Second: O=C(NCC(c1ccco1)N1CCc2ccccc2C1)c1cccc([N+](=O)[O-])c1 (centres undefined)
The inhibition of the first is higher: 9.25% for the first, -12.3% for the second.

First: COc1cc(CN(CC(C)C)S(=O)(=O)c2ccccc2Br)cc(OC)c1
Second: COc1ccc2[nH]c(C(=O)NCc3ccccc3)cc2c1
The inhibition of the first is lower: -4.89% for the first, 15.2% for the second.

Compared with `COc1cc(-c2nc(CN3CCN(CC(C)C)C(=O)[C@@H]3C)c(C)o2)ccc1F`, `COC(=O)c1nc2n(n1)C(c1ccc(OC)c(OC)c1)C(C(=O)OC1CCCCC1)=C(C)N2` (centres undefined) is lower in inhibition: 8.73% for the first, 1.19% for the second.

First: CC(=O)N(C)c1ccc(N2CCOCC2)c2c1C(=O)c1ccccc1C2=O
Second: CC(=C1C(=O)c2ccccc2C1=O)N1CCN(Cc2ccccc2)CC1
The inhibition of the first is higher: 16.8% for the first, -9.47% for the second.

Going from `O=C1c2ccccc2-c2onc3ccc(NCc4ccco4)c1c23` to `CCNc1ccccc(-c2ccc3ccccc3n2)c1=O`, the inhibition falls from 26% to -10%.

Going from `COc1ccccc1N1CCN(Cc2ccccc2)CC1` to `COc1ccc(NS(=O)(=O)c2ccc(C(=O)N3CCN(Cc4ccccc4)CC3)cc2)cc1`, the inhibition rises from -11.8% to 11.9%.

First: O=C(O/N=C/c1ccc(Br)cc1)c1ccc(F)cc1
Second: O=C(CNS(=O)(=O)c1ccc(F)cc1)N1CCN(c2ccc(F)cc2)CC1
The inhibition of the first is higher: 5.19% for the first, -9.78% for the second.

First: CCC(C)N(C(=O)COC(=O)CSc1ccc(C)c(C)c1)C1CCS(=O)(=O)C1 (centres undefined)
Second: CCCCn1c(N)c(N(CCOC)C(=O)COC(=O)COc2c(C)cccc2C)c(=O)[nH]c1=O
The inhibition of the first is higher: -5.16% for the first, -13% for the second.

Going from `Clc1ccccc1-c1ccc2ncnc(NCc3cccs3)c2c1` to `S=C(NCc1ccccn1)Nc1ccc(Cl)c(Cl)c1`, the inhibition falls from 9.25% to 1.31%.

First: Cc1ccc(CN2C(=O)C(=O)c3cc(C)ccc32)cc1
Second: Cc1ccc(C(c2cc(Cl)c3cccnc3c2O)N2CCN(C)CC2)cc1 (centres undefined)
The inhibition of the first is lower: 3.72% for the first, 5.08% for the second.

Going from `CCN1CCN(C(c2ccc(C(F)(F)F)cc2)c2ccc3cccnc3c2O)CC1` (centres undefined) to `CN1CCN(C(c2ccc(F)cc2)c2ccc3cccnc3c2O)CC1` (centres undefined), the inhibition falls from 16.8% to 7.02%.

Compared with `Oc1c(C(c2ccc(Cl)cc2)N2CCCC2)cc(Cl)c2cccnc12` (centres undefined), `CN1CCN(C(c2ccc(Cl)cc2)c2cc(Cl)c3cccnc3c2O)CC1` (centres undefined) is higher in inhibition: -6.42% for the first, 2.9% for the second.

First: CN1CCN(C(c2ccccn2)c2cc(Cl)c3cccnc3c2O)CC1 (centres undefined)
Second: O=C(Cn1nnc(-c2ccccc2)n1)N1CCN(c2ccc(F)cc2)CC1
The inhibition of the first is higher: 14.5% for the first, 11.4% for the second.

Going from `CC(C)(C)c1cc(NC(=O)CSc2nncs2)n(-c2ccccc2)n1` to `O=C(Nc1csnn1)OCc1ccccc1`, the inhibition falls from 1.18% to -22.9%.

First: Cc1cc(C(=O)NC(Cc2c[nH]c3ccccc23)C(=O)O)c(C)o1 (centres undefined)
Second: Cc1[nH]c2ccccc2c1/C=N/O
The inhibition of the first is higher: 1.37% for the first, -0.17% for the second.

Compared with `COc1ccc(S(=O)(=O)Nc2ccc3c(c2)N(C(C)=O)CCC3)cc1OC`, `COc1cc(C(=O)N=c2sccn2C)c([N+](=O)[O-])cc1OC` is lower in inhibition: 4.6% for the first, -1.77% for the second.

Going from `COc1ccc(C(=O)c2sc(Nc3ccc(NC(C)=O)cc3)nc2C)cc1` to `COc1ccc(C(=O)NNC(=O)c2ccccn2)cc1`, the inhibition falls from -2.13% to -9.69%.

Compared with `CN(C)c1ccc(/C=C2\CCCCC2=O)cc1`, `CN(C)c1ccc(C=C2C=Cc3ccccc32)cc1` is lower in inhibition: 12.2% for the first, 11.1% for the second.

Going from `Cc1cccc(NC(=O)NNC(=O)c2ccccn2)c1` to `CC(C)C(=O)NNC(=O)c1ccccn1`, the inhibition falls from 0.66% to -2.86%.

Compared with `COCCCNC(=S)NNC(=O)c1csc(C)n1`, `COCCCNC(=S)NNC(=O)c1cccnc1` is higher in inhibition: -15.3% for the first, -5.08% for the second.

Going from `Cc1nnc(NC2CCCCC2)[nH]c1=O` to `Cc1[nH]c2ccccc2c1/C=N/n1cnnc1`, the inhibition rises from -4.74% to -3.32%.

First: COc1ccccc1/C=C1\C(=O)NC(=S)N(c2ccccc2)C1=O
Second: Cn1c(=O)c2c(nc(NCc3ccccc3)n2C)n(C)c1=O
The inhibition of the first is lower: -27.6% for the first, 1.83% for the second.
